Here are results for 8 molecules from PubChem BioAssay (NCI).

About 83,000 compounds went through this panel and 20% of them were active in at least one assay; those are over-represented in the sample as a whole.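 96-well plates, one dose, 48 hours. Percent growth reported; active if below 10.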 A number with no mark means an inactive call. The source made the active and inactive calls.

Among the test systems are SK-MEL-2 melanoma; SN12C renal; UO-31 renal; TK-10 renal; ACHN renal; CAKI-1 renal; CCRF-CEM leukemia; MOLT-4 leukemia; SR leukemia; RPMI-8226 leukemia; OVCAR-8 ovarian; OVCAR-5 ovarian; OVCAR-4 ovarian; SK-OV-3 ovarian; IGROV1 ovarian; OVCAR-3 ovarian; NCI/ADR-RES ovarian; A498 renal; HS 578T breast.
Holding throughout (test): NCI-60 one-dose screen, 48 h (100 = growth as untreated, 0 = no growth, -100 = all killed)
Conditions in all cases: 10 µM unless noted

As to `Cc1oc2ccc(O)c(CN3CCCCCC3)c2c1C(=O)Nc1ccc(C(F)(F)F)cc1`, the growth is 78.4% in the assay with SK-MEL-2 melanoma; 66.7% in the assay on SN12C renal; 40.7% in the assay with UO-31 renal; 81.1% in the assay on TK-10 renal; 68.5% in the assay on ACHN renal; 50.5% in the assay on CAKI-1 renal. Moreover, the growth is 65.2% with CCRF-CEM leukemia; 64.3% in the assay with MOLT-4 leukemia; -8.44% (active) in the assay with SR leukemia; 75.1% in the assay with RPMI-8226 leukemia; 66.3% with OVCAR-8 ovarian; 85.8% in the assay with OVCAR-5 ovarian. Moreover, the growth in the assay with OVCAR-4 ovarian is 58.6%; with SK-OV-3 ovarian it was 76.3%; with IGROV1 ovarian, 54.3%; in the assay on OVCAR-3 ovarian, 62%; in the assay with NCI/ADR-RES ovarian, 53.6%.

Consider `O=C(O)CCCN1C(=O)CSC1=S`, for which the growth in the assay with SK-MEL-2 melanoma is 104%; in the assay with SN12C renal, 94.9%; with UO-31 renal it was 87.9%; in the assay on TK-10 renal it was 131%; with ACHN renal it was 108%; in the assay on CAKI-1 renal, 104%. Also, the growth is 105% with A498 renal; 99.6% in the assay with CCRF-CEM leukemia; 98.4% with MOLT-4 leukemia; 103% in the assay with SR leukemia; 98% with RPMI-8226 leukemia; 105% with OVCAR-8 ovarian. Moreover, the growth with OVCAR-5 ovarian was 106%; in the assay with OVCAR-4 ovarian, 102%; in the assay with SK-OV-3 ovarian, 109%; with IGROV1 ovarian, 103%; in the assay with OVCAR-3 ovarian, 105%; with HS 578T breast, 98.9%.

Turning to `NC(=N\N=C/c1ccc(Cl)cc1Cl)/C(N)=N\N=C/c1ccc(Cl)cc1Cl`, the growth was 63.7% in the assay on SK-MEL-2 melanoma; 67.7% in the assay with SN12C renal; 49.8% with UO-31 renal; 29.7% with TK-10 renal; 17.4% with ACHN renal; 69.9% with CAKI-1 renal. The growth was -2.93% (active) with A498 renal; 3.15% (active) in the assay with CCRF-CEM leukemia; 96.6% in the assay with MOLT-4 leukemia; 51.1% in the assay on SR leukemia; 62.2% in the assay on RPMI-8226 leukemia; 76.6% in the assay on OVCAR-8 ovarian. In addition, the growth was 71.6% in the assay on OVCAR-5 ovarian; -34% (active) in the assay on OVCAR-4 ovarian; 9.34% (active) in the assay on SK-OV-3 ovarian; 15.8% in the assay with IGROV1 ovarian; 21.5% in the assay on OVCAR-3 ovarian; 33.2% in the assay on HS 578T breast. Moreover, the growth in the assay on NCI/ADR-RES ovarian was 82.3%.

On to `COc1cc(/C=C2\C(=O)N(CCOc3cc(O)c4c(=O)cc(-c5ccccc5)oc4c3)c3ccccc32)cc(OC)c1O`, for which the growth with SK-MEL-2 melanoma is 74.1%; in the assay with SN12C renal, 65.9%; in the assay with UO-31 renal, 63.5%; in the assay with TK-10 renal it was 109%; with ACHN renal, 66.9%; in the assay with CAKI-1 renal, 59.3%. The growth in the assay on A498 renal was 127%; in the assay with CCRF-CEM leukemia, 49.6%; with MOLT-4 leukemia it was 51.8%; in the assay with SR leukemia, 39%; in the assay on RPMI-8226 leukemia it was 84.1%; in the assay on OVCAR-8 ovarian, 69.9%. The growth was 103% in the assay on OVCAR-5 ovarian; 82.3% in the assay on OVCAR-4 ovarian; 74.4% in the assay on IGROV1 ovarian; 55% with OVCAR-3 ovarian; 45.5% in the assay with HS 578T breast; 47.5% in the assay with NCI/ADR-RES ovarian.

As for `CCOC(=O)C1=C(C)N(C)C(=O)N(C)C1c1ccccc1` (stereo unspecified), the growth in the assay on SK-MEL-2 melanoma was 106%; in the assay on SN12C renal it was 91.6%; in the assay with UO-31 renal it was 78.7%; in the assay with TK-10 renal it was 106%; in the assay with ACHN renal it was 95.9%; with CAKI-1 renal, 90.6%. For the same molecule, the growth in the assay on A498 renal is 86.8%; in the assay on CCRF-CEM leukemia, 86.6%; in the assay on MOLT-4 leukemia, 104%; with SR leukemia, 125%; in the assay on RPMI-8226 leukemia it was 99.4%; in the assay on OVCAR-8 ovarian it was 104%. Besides, the growth in the assay on OVCAR-5 ovarian is 84.1%; in the assay with OVCAR-4 ovarian it was 103%; with IGROV1 ovarian, 110%; in the assay with OVCAR-3 ovarian it was 99.1%; in the assay with HS 578T breast, 108%; in the assay with NCI/ADR-RES ovarian it was 100%.

As to `CN(C)CCOc1nc2c3cc([N+](=O)[O-])ccc3nn2c2ccccc12`, the growth in the assay on SK-MEL-2 melanoma is 91.6%; with SN12C renal, 14%; in the assay on UO-31 renal it was 23.4%; in the assay on TK-10 renal, 60.8%; in the assay on ACHN renal, -51.3% (active); in the assay on CAKI-1 renal, 23.6%. Besides, the growth was 31.6% in the assay with A498 renal; 11.7% with CCRF-CEM leukemia; 2.34% (active) with MOLT-4 leukemia; 7.43% (active) with SR leukemia; 41.8% with RPMI-8226 leukemia; 31.5% in the assay with OVCAR-8 ovarian. The growth with OVCAR-5 ovarian is 58.6%; in the assay with OVCAR-4 ovarian, 62.4%; with SK-OV-3 ovarian, 34.9%; in the assay with IGROV1 ovarian it was 29.8%; in the assay with OVCAR-3 ovarian, 63.7%; in the assay with HS 578T breast it was 69.8%. Also, in the assay on NCI/ADR-RES ovarian, the growth is 37%.

Consider `O=C1c2ccccc2C(=O)c2cc(Cn3c[n+](Cc4ccc5ccccc5c4)c4ccccc43)ccc21`, for which the growth is 51.2% with SK-MEL-2 melanoma; 47.8% with SN12C renal; 72.8% in the assay with UO-31 renal; 92.4% in the assay on ACHN renal; 40.5% in the assay with CAKI-1 renal; 77.8% in the assay with A498 renal. Further, the growth was 22.1% in the assay on CCRF-CEM leukemia; 28.1% with MOLT-4 leukemia; 38.1% in the assay with SR leukemia; 2.45% (active) in the assay with RPMI-8226 leukemia; 41.4% with OVCAR-8 ovarian; 59.3% in the assay with OVCAR-5 ovarian. In addition, the growth with OVCAR-4 ovarian was 47.2%; with SK-OV-3 ovarian, 83.2%; in the assay with IGROV1 ovarian it was 3.66% (active); in the assay with OVCAR-3 ovarian, 34.9%; in the assay on HS 578T breast it was 62.2%; in the assay on NCI/ADR-RES ovarian, 91.1%.

Regarding `CC1=C([Se]CC(OC(=O)[C@@H](CO)NC(=O)OC(C)(C)C)C(=O)NCCCCCC(=O)OCc2ccccc2)C(=O)c2ccccc2C1=O` (stereo partly specified), the growth with SK-MEL-2 melanoma was -79.9% (active); with SN12C renal it was -72.9% (active); in the assay with UO-31 renal, -99.8% (active); in the assay with TK-10 renal, -95.8% (active); with ACHN renal, -83.3% (active); in the assay with CAKI-1 renal, -86.5% (active). The growth is 31.2% with A498 renal; -8.88% (active) in the assay with CCRF-CEM leukemia; -21.6% (active) in the assay on MOLT-4 leukemia; -4.61% (active) with SR leukemia; -28.9% (active) in the assay with RPMI-8226 leukemia; -82.4% (active) in the assay on OVCAR-8 ovarian. The growth in the assay with OVCAR-5 ovarian is -70.5% (active); in the assay on OVCAR-4 ovarian, -98.1% (active); in the assay on SK-OV-3 ovarian it was -60.1% (active); with IGROV1 ovarian, -93.9% (active); with OVCAR-3 ovarian, -82.1% (active); with HS 578T breast it was 2.05% (active). Also, in the assay with NCI/ADR-RES ovarian, the growth was -76.6% (active).
